Source: PubChem BioAssay AID1220 (Sanford-Burnham Center for Chemical Genomics, 2008)
The campaign covered roughly 190,000 compounds. About 1,300 (0.68%) were called active. Cut-off read from the data, not from the text of the source: active = inhibition above about 50%; inactive = the rest. For the sample, actives were picked, then their nearest neighbours and some compounds at random.

What follows are compounds tested against Mannose-6-phosphate isomerase (Homo sapiens) (UniProt P34949) (assay: human PMI inhibitors, high substrate, primary screen, biochemical, fluorescence intensity, high mannose 6-phosphate (AID 1220)). Conditions: recombinant PMI enzyme, coupled fluorescence intensity; at 20 µM; hits give high values.
Chain of Mannose-6-phosphate isomerase (Homo sapiens) (P34949 whole entry, looked up): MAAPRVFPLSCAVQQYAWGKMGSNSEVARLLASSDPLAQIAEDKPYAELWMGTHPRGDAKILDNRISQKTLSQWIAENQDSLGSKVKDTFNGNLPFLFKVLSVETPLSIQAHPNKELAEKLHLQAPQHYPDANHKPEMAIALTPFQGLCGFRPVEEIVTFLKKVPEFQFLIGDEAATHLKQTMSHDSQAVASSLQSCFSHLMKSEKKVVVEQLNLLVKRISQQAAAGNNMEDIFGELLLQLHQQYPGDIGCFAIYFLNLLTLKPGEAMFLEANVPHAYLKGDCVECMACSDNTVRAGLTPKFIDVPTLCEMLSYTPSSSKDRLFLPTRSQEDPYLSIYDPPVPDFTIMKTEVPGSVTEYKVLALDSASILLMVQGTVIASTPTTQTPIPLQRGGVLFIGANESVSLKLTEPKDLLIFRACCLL

inhibition, active:
O=C1Nc2c(Br)cc(Br)cc2C1(O)N1CCOCC1 (configuration not stated) 55.6%, CC1CCC(C(C)C)C(OC(=O)COC(=O)c2cc(O)ccc2N)C1 (configuration not stated) 59.5%, CN(C)CCCN1C(=O)c2cccc3c(Br)ccc(c23)C1=O 52%, O=[N+]([O-])c1ccc(Cl)c(C2Nc3cccc4cccc(c34)N2)c1 60.2%, COc1ccc(/C=N/Nc2nnc(C)n2N)cc1OC 67.2%, O=C(Nc1cccc2nsnc12)c1ccc(-c2cccc(Cl)c2)o1 50.2%, CCN(CC)c1ccc(C=Nc2ccccc2)c(O)c1 61.8%, CCCCn1c2nc3ccccc3nc2c2c(=O)n(C(C)CC)cnc21 (configuration not stated) 53.2%, COc1cc(/C=C2/C(C)=C(C#N)c3nc(N)c(C#N)c(C)c32)ccc1OCC(=O)O 50.9%, O=C(O)Cc1ccc(N=Cc2c(O)ccc3ccccc23)cc1 58.7%, CC1N(C)c2cccc3cccc(c23)N1C 62.9%, Oc1c(Br)cc(Br)cc1C=Nc1ccc2c(c1)OCCO2 59.7%, O=C(CN1CCN(c2ccc(O)cc2)CC1)NC(c1ccccc1)c1ccccc1 64%, CCNC(=S)Nc1cc(OCC)c(NC(=O)c2ccco2)cc1OCC 52.8%

inhibition, inactive:
Cc1ccc2cc(CCNC(=O)Cc3cccs3)c(=O)[nH]c2c1 -0.6%, Oc1ccccc1CNc1cccc2cccnc12 45.3%, O=C(CSc1ncn(-c2ccccc2)n1)Nc1nncs1 5.2%, CNC(=S)Nc1ccc2nc(C)c(C)nc2c1 38%, [O-]/C(=C(\C(=S)Nc1cccc2ccccc12)[n+]1ccccc1)c1ccc(Cl)s1 5.8%, NC1CCCCC1N=Cc1c(O)n(CCc2ccc(F)cc2)c(=O)[nH]c1=O (configuration not stated) 2.4%, O=c1c2c(-c3ccc([N+](=O)[O-])cc3)csc2nc2n1CCC2 28.9%, Cc1ccc2nc(C)/c(=N\O)c(C)nc2c1 2.2%, Cc1cc(C)n(-c2ccc(C(=O)O)cc2)n1 30.6%, COc1cc(OC)c(OC)cc1CN1CCN(Cc2ccc(SC)cc2)CC1 10.2%, O=C(O)c1cc(Cl)c(Cl)cc1C(=O)Nc1cccc2cccnc12 46%, CN1CC(=O)N(CC(=O)N2CCC(Cc3ccccc3)CC2)C1=O -3.5%, COc1cccc(N2CCN(c3ccc(S(=O)(=O)N4CCCC4)cc3)CC2)c1 18.6%, O=C(CN1CCN(c2ccccc2)CC1)Nc1ccc2c(c1)OCCO2 -3.7%, COc1ccc(OC)c(NC(=S)N2CCC(C(O)(c3ccccc3)c3ccccc3)CC2)c1 17.9%, O=[N+]([O-])c1ccc(OCCN2CCNCC2)cc1 -5.8%, N#C/C(=C1/CCCCCN1)c1nnc2n1CCCCC2 -3.4%, CCC1(C)COC2(OC1)C(=O)Nc1ccccc12 (configuration not stated) 8.2%, CN1C(=S)SC(N(O)C(=O)Nc2ccccc2)C1(C)C (configuration not stated) 10.2%, Cc1ccc(S(=O)(=O)N2CCN(S(=O)(=O)N3CCCCC3)CC2)cc1 10.1%, COc1ccc(C2CC(=O)N3CN(c4ccc(C)c(Cl)c4)CSC3=C2C#N)cc1OC (configuration not stated) -27.1%, O=C(CSc1nnnn1CCCO)Nc1ccc2c(c1)OCO2 -12.3%, C=CCNC(=S)Nc1ccc2nsnc2c1 9.9%, CCOC(=O)c1cnn(-c2ccccc2)c1NC(=O)CCl -1.3%, CN(C)CCCCOc1cccc(Br)c1 -14%, O=S(=O)(Cc1ccccc1Cl)N1CCCC1 8.9%, O=C(N/N=C/c1ccc(Br)o1)c1ccc2c(c1)OCCO2 0%, Cc1ccc(C2C(C#N)=C(N)Oc3n[nH]c(C)c32)cc1 (configuration not stated) 8.4%, CCC(=O)Nc1cc(-c2nn3c(C)nnc3s2)ccc1C 1.7%, O=C(NNC(=S)Nc1ccccc1)c1ccc2ncccc2c1 -9.6%, CCCCc1nnc(NC(=O)C2CCCO2)s1 (configuration not stated) 4.7%, c1ccc(N2CCN(c3nc4ccccc4n4cnnc34)CC2)cc1 10%, COc1ccc(CNS(=O)(=O)NCc2ccc(C)cc2)cc1 -7.2%, Oc1ccc(/C=N/Nc2nc(N3CCCC3)nc(N3CCCC3)n2)cc1O 27%, Cc1cccc(-c2nnc(SCC#N)n2Cc2ccccc2)c1 -0.8%, CC(C)N1CCN(c2ccncc2S(=O)(=O)N2CCOCC2)CC1 -5.7%, O=C(O)C1C2CCC(O2)C1C(=O)Nc1ccc(F)cc1 (configuration not stated) -3.9%, CON1C(=O)C(=O)N(OC)C(C)(C)C1(C)C 44.6%, CCOCCCNc1ncc2c(n1)CC(c1ccc(C)cc1)CC2=O (configuration not stated) 9.4%, COc1ccc(NC(=O)Cn2cc(S(=O)(=O)Cc3ccccc3)c3ccccc32)c(OC)c1 16.9%, Oc1ccc(NC(=S)Nc2ccccc2)cc1 16.4%, CCN(Cc1ccccc1)S(=O)(=O)c1cc(C(=O)c2c(N)n(C)c(=O)n(C)c2=O)ccc1OC 0.7%, Cc1ccc(/C=C2\C(=O)ON=C2c2ccccc2)o1 5.3%, Cc1cc(C)cc(N2C(=O)CN(Cc3sccc3C)C2=S)c1 0.5%, CC(C)COCc1ccc(O)c2ncccc12 14.9%, Cc1ccccc1N1CC(=O)N(c2ccccc2C)CC1=O -4.3%, CCOc1ccccc1NS(=O)(=O)c1cn(C)nc1C -10.4%, COc1ccc(CNC(=O)c2c(N)n(CCCN3CCOCC3)c3nc4ccccc4nc23)cc1 20.1%, Cc1cc([N+](=O)[O-])ccc1NCc1ccccc1[N+](=O)[O-] 21.5%, COc1ccc(C(=O)OCC(=O)N2C(C)CCCC2C)cc1[N+](=O)[O-] (configuration not stated) -0.8%, COc1ccc(NC(=O)c2cc3c(=O)n4ccccc4nc3n2C)c(OC)c1 6.3%, COc1ccc(/C=C/C(=O)c2ccc(OC)cc2OC)c(OC)c1 9.4%, COc1ccc(S(=O)(=O)NCc2cccs2)cc1 -18.3%
